Data published in publication PMC7862700, “An all-to-all approach to the identification of sequence-specific readers for epigenetic DNA modifications on cytosine”.

What was measured:
Test in all cases: DAPPL (digital affinity profiling via proximity ligation, sequencing); 10 mM Tris-HCl pH 7.5, 50 mM NaCl, 1 mM DTT, 4% glycerol, room temperature, 30 min; GST-TFs on glutathione beads, 16-mer random dsDNA library, 0.1% formaldehyde crosslink after washing; high values mean tight binding
[1] = molecular target: T1, FLI1 (Homo sapiens, UniProt Q01543 1-452); settings: protein: recombinant; tags: N-terminal GST; dsDNA, one strand shown
T1 sequence: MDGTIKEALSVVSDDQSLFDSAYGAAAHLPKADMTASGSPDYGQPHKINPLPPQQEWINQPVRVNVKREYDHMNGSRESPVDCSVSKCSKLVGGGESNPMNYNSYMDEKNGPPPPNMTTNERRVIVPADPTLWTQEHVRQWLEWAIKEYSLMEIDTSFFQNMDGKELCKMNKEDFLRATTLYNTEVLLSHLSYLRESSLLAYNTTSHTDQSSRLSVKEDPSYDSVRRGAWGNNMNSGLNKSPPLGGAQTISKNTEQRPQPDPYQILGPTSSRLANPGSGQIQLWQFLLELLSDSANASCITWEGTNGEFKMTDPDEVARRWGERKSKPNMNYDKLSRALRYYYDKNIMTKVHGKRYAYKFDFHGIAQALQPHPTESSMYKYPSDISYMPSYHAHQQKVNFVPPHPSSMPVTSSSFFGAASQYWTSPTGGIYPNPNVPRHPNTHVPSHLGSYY
Outline: (§1)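 Sequencing on an Illumina NextSeq500 followed washing, crosslinking with 0.1% formaldehyde, proximity ligation (BsaI/T4 ligase, 1 h, 37 °C) and PCR amplification of pools that had been incubated for 30 min at room temperature with 200 nmole of a random double-stranded 16-mer DNA library in Tris/NaCl/DTT/glycerol buffer. Each pool held DNA-barcoded human transcription factors, expressed in yeast as GST fusions and captured on glutathione beads, plus a tag-only sample. Binding signal is a hexamer's read frequency for a factor divided by its frequency in the tag-only sample.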

[2] = molecular target: T2, ELK1 (Homo sapiens, UniProt P19419 1-428); settings: protein: recombinant; tags: N-terminal GST; dsDNA, one strand shown
T2 sequence: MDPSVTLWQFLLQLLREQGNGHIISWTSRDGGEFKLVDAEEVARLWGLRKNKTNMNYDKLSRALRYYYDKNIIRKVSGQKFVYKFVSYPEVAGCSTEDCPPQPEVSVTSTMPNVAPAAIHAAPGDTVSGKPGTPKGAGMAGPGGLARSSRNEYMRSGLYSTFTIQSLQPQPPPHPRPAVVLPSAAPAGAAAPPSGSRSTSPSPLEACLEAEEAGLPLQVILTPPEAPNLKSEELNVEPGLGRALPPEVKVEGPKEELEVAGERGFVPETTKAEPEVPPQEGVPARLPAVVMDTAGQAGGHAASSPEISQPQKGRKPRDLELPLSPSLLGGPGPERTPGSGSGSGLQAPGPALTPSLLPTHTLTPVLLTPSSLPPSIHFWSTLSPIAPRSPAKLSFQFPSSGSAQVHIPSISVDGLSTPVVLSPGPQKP
Outline: as §1

[3] = molecular target: T3, GABPA (Homo sapiens, UniProt Q06546 1-454); settings: protein: recombinant; tags: N-terminal GST; dsDNA, one strand shown
T3 sequence: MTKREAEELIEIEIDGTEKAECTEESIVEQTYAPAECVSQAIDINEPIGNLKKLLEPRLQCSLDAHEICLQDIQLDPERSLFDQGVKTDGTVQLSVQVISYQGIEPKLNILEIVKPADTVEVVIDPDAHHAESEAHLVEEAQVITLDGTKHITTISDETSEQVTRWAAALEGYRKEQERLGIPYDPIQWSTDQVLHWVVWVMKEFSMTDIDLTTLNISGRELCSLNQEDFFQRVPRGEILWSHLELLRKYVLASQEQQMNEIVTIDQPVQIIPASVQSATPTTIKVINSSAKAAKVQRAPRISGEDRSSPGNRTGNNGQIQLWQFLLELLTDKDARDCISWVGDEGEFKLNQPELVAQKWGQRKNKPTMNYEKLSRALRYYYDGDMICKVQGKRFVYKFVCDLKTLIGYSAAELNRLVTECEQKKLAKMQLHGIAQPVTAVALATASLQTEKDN
Outline: as §1

[4] = molecular target: T4, ERG (Homo sapiens, UniProt P11308 1-479); settings: protein: recombinant; tags: N-terminal GST; dsDNA, one strand shown
T4 sequence: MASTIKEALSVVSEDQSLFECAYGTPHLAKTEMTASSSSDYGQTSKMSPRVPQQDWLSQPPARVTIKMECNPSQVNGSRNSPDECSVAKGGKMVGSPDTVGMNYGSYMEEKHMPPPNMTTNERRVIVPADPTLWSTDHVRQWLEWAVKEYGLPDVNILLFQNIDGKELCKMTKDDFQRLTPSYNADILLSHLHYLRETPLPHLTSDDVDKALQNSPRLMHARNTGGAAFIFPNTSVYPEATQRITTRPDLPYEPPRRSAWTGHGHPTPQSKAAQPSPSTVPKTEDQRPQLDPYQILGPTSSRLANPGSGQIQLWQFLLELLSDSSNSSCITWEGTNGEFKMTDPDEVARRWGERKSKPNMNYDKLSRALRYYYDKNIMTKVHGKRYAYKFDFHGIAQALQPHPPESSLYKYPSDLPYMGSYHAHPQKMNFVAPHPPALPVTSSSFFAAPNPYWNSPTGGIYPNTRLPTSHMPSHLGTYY
Outline: as §1

[5] = molecular target: ELF1 (Homo sapiens, UniProt P32519 1-619); settings: protein: recombinant; tags: N-terminal GST; dsDNA, one strand shown
Outline: as §1

[6] = molecular target: T5, EHF (Homo sapiens, UniProt Q9NZC4 1-300); settings: protein: recombinant; tags: N-terminal GST; dsDNA, one strand shown
T5 sequence: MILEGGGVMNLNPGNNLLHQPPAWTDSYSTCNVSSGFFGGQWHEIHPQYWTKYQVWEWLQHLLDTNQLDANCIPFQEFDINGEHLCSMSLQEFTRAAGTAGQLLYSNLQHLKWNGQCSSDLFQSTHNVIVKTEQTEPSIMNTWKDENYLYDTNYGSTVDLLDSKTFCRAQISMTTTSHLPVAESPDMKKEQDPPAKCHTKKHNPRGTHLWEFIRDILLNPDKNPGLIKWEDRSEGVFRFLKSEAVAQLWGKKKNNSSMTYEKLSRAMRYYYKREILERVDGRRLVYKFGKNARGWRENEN
Outline: as §1

[7] = molecular target: SPI1 (Homo sapiens, UniProt P17947 1-270); settings: protein: recombinant; tags: N-terminal GST; dsDNA, one strand shown
Outline: as §1

[8] = molecular target: SPIB (Homo sapiens, UniProt Q01892 1-262); settings: protein: recombinant; tags: N-terminal GST; dsDNA, one strand shown
Outline: as §1

[9] = molecular target: T6, ELK3 (Homo sapiens, UniProt P41970 1-407); settings: protein: recombinant; tags: N-terminal GST; dsDNA, one strand shown
T6 sequence: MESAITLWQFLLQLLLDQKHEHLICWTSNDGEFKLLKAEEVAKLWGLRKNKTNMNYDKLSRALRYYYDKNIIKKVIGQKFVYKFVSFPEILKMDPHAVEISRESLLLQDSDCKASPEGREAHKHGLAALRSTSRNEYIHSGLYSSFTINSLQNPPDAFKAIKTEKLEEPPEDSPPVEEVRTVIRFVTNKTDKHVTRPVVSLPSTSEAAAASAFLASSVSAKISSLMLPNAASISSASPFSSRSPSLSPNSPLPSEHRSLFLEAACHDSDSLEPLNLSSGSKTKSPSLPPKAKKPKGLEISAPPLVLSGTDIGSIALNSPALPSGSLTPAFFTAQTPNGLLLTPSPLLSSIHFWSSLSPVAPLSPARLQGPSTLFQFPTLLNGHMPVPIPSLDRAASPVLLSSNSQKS
Outline: as §1

[10] = molecular target: T7, FEV (Homo sapiens, UniProt Q99581 1-238); settings: protein: recombinant; tags: N-terminal GST; dsDNA, one strand shown
T7 sequence: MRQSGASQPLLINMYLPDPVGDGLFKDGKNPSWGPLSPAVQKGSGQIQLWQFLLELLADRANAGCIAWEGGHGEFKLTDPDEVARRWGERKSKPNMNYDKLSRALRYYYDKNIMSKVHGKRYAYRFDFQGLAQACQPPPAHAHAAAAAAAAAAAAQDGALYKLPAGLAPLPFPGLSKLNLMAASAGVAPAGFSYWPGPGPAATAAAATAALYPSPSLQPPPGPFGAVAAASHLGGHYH
Outline: as §1

[11] = molecular target: ETV5 (Homo sapiens, UniProt P41161 1-510); settings: protein: recombinant; tags: N-terminal GST; dsDNA, one strand shown
Outline: as §1

[12] = molecular target: HSF1 (Homo sapiens, UniProt Q00613 1-529); settings: protein: recombinant; tags: N-terminal GST; chain copies: 3; dsDNA, one strand shown
Outline: as §1

[13] = molecular target: T8, SPIC (Homo sapiens, UniProt Q8N5J4 1-248); settings: protein: recombinant; tags: N-terminal GST; dsDNA, one strand shown
T8 sequence: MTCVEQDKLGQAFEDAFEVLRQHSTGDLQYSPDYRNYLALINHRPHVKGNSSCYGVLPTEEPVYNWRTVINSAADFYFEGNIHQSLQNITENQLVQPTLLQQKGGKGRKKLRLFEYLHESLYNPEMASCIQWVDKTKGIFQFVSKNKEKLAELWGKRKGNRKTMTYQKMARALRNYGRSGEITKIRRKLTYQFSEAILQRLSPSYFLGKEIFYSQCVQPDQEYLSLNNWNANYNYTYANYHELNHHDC
Outline: as §1

[14] = molecular target: ELF4 (Homo sapiens, UniProt Q99607 1-663); settings: protein: recombinant; tags: N-terminal GST; dsDNA, one strand shown
Outline: as §1

[15] = molecular target: T9, ELK4 (Homo sapiens, UniProt P28324-2 1-405); settings: protein: recombinant; tags: N-terminal GST; dsDNA, one strand shown
T9 sequence: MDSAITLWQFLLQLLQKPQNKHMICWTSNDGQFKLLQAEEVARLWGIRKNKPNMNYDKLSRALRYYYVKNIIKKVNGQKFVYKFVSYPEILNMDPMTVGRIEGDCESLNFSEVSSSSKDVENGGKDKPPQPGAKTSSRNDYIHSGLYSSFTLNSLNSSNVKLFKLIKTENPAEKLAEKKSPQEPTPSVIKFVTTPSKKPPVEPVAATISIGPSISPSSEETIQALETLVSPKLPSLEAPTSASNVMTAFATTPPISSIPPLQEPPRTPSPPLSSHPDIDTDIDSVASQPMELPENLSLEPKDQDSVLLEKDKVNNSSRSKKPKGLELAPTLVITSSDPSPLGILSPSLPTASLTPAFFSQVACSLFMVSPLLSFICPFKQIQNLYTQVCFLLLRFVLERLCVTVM
Outline: as §1

[16] = molecular target: T10, ETV2 (Homo sapiens, UniProt O00321 1-342); settings: protein: recombinant; tags: N-terminal GST; dsDNA, one strand shown
T10 sequence: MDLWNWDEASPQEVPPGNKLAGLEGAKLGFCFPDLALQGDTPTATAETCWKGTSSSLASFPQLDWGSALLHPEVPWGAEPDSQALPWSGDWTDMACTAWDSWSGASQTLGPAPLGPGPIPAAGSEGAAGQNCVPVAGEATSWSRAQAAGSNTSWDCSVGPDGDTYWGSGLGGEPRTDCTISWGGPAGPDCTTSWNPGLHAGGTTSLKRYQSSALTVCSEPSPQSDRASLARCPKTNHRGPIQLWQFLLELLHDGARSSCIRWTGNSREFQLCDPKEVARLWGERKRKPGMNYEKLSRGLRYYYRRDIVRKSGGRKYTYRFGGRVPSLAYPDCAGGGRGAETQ
Outline: as §1

[17] = molecular target: T11, ELF3 (Homo sapiens, UniProt P78545 1-371); settings: protein: recombinant; tags: N-terminal GST; dsDNA, one strand shown
T11 sequence: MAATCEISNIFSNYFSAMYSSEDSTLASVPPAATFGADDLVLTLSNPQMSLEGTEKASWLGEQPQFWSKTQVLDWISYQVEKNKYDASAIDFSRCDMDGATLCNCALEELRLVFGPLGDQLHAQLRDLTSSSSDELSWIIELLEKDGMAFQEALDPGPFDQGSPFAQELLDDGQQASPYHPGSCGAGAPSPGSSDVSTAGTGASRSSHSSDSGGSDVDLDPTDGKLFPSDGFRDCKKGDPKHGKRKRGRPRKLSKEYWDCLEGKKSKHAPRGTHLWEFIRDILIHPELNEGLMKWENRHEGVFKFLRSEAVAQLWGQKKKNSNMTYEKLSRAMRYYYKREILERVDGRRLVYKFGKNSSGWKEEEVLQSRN
Outline: as §1

[18] = molecular target: CRX (Homo sapiens, UniProt O43186 1-299); settings: protein: recombinant; tags: N-terminal GST; dsDNA, one strand shown
Outline: as §1

[19] = molecular target: ETV1 (Homo sapiens, UniProt P50549 1-477); settings: protein: recombinant; tags: N-terminal GST; dsDNA, one strand shown
Outline: as §1

ELF1, sequence (P32519 whole entry): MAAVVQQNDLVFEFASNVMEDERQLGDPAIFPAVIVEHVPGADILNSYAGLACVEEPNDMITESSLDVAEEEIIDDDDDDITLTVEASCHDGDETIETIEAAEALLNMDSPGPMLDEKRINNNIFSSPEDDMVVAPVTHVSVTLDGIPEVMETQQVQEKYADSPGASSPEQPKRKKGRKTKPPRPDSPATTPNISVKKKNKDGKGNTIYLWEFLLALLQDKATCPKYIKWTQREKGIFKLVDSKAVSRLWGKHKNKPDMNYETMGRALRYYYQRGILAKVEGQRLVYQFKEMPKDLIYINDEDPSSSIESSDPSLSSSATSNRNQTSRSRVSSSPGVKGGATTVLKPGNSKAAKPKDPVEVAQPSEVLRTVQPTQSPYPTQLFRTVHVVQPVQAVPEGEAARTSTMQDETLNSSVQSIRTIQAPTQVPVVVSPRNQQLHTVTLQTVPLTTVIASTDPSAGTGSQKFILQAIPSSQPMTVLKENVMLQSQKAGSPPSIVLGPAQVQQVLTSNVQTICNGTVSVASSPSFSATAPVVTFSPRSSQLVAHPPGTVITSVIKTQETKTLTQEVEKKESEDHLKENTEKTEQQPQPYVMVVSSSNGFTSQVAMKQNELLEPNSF
ELF4, sequence (Q99607 whole entry): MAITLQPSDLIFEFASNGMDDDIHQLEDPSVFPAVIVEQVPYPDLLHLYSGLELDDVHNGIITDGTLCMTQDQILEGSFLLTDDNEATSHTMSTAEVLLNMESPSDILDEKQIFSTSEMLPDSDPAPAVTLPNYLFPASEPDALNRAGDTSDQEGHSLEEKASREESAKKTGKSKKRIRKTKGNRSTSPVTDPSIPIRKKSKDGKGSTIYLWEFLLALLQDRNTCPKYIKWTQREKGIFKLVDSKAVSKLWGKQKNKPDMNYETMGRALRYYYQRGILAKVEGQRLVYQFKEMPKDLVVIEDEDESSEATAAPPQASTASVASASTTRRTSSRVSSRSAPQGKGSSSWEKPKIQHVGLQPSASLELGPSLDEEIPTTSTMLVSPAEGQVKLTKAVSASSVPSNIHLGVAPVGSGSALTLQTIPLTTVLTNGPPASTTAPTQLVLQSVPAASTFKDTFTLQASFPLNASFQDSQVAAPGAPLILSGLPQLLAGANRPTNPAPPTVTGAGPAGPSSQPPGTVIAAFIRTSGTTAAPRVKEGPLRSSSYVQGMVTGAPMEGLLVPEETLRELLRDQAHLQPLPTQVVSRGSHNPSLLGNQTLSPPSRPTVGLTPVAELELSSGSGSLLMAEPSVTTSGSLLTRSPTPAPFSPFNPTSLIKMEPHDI
ETV1, sequence (P50549 whole entry): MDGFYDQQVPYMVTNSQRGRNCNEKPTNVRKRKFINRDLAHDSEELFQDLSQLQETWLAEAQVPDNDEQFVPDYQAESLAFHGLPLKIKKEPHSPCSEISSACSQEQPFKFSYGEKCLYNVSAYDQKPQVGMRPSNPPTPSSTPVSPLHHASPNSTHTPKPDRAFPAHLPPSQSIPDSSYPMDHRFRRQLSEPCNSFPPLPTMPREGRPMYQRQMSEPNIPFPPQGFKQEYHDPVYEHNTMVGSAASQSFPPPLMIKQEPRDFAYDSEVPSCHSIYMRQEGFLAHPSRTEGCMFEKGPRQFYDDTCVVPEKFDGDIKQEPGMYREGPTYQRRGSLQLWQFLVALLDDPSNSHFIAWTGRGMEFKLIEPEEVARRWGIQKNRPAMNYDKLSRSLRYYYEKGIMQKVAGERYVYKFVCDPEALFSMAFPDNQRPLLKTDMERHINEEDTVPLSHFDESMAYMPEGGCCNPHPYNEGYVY
CRX, sequence (O43186 whole entry): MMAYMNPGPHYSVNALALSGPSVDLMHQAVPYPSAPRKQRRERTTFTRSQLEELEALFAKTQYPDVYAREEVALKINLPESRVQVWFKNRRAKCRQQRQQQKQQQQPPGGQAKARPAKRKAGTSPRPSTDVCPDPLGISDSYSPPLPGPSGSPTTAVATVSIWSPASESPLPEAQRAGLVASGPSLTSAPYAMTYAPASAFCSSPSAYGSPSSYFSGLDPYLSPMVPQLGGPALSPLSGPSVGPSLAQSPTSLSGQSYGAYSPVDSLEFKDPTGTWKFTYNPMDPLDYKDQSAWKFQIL
ETV5, sequence (P41161 whole entry): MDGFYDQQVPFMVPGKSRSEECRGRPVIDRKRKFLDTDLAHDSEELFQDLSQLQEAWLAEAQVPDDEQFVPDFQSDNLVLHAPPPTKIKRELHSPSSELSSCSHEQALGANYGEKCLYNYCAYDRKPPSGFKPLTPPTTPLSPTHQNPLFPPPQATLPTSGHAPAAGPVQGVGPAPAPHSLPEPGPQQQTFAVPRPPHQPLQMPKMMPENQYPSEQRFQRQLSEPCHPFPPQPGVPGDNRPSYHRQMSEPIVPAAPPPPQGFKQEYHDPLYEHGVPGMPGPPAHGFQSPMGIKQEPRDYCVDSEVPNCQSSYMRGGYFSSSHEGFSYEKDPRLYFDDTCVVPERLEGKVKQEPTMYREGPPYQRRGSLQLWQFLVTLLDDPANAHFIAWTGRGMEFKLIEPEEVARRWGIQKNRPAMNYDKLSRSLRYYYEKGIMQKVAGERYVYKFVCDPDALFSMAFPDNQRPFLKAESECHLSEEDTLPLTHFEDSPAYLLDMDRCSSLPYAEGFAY
SPIB, sequence (Q01892 whole entry): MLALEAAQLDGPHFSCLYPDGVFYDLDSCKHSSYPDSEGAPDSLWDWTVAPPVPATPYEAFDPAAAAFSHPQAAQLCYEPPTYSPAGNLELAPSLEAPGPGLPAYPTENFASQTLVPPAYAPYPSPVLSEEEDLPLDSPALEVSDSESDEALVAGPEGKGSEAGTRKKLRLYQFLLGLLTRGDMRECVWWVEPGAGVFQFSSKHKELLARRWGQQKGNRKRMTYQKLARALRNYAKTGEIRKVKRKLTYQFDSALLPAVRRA
HSF1, sequence (Q00613 whole entry): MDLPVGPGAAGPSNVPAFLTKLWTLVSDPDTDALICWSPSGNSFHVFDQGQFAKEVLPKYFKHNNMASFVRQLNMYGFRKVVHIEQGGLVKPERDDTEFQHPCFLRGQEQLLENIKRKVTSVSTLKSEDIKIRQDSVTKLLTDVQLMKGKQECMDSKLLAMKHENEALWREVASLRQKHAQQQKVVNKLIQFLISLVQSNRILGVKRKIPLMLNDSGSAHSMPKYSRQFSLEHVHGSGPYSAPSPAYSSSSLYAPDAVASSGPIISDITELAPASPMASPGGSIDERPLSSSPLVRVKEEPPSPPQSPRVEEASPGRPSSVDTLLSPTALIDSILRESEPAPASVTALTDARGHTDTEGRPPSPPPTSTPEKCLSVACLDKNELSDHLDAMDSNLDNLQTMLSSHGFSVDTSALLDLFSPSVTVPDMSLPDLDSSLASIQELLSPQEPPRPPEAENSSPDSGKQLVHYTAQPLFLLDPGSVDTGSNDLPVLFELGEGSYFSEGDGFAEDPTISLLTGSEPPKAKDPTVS

TTTCTA
binding signal [1]: 1.3 fold enrichment (6-mer frequency, TF over GST control) | binding signal [2]: 1.39 fold enrichment (6-mer frequency, TF over GST control) | binding signal [3]: 1.29 fold enrichment (6-mer frequency, TF over GST control) | binding signal [4]: 1.34 fold enrichment (6-mer frequency, TF over GST control) | binding signal [5]: 1.28 fold enrichment (6-mer frequency, TF over GST control) | binding signal [6]: 1.36 fold enrichment (6-mer frequency, TF over GST control) | binding signal [7]: 1.36 fold enrichment (6-mer frequency, TF over GST control) | binding signal [8]: 1.19 fold enrichment (6-mer frequency, TF over GST control) | binding signal [9]: 1.26 fold enrichment (6-mer frequency, TF over GST control) | binding signal [10]: 1.34 fold enrichment (6-mer frequency, TF over GST control) | binding signal [11]: 1.37 fold enrichment (6-mer frequency, TF over GST control) | binding signal [12]: 3.01 fold enrichment (6-mer frequency, TF over GST control) | binding signal [13]: 1.52 fold enrichment (6-mer frequency, TF over GST control) | binding signal [14]: 1.33 fold enrichment (6-mer frequency, TF over GST control) | binding signal [15]: 1.34 fold enrichment (6-mer frequency, TF over GST control) | binding signal [16]: 1.27 fold enrichment (6-mer frequency, TF over GST control) | binding signal [17]: 1.36 fold enrichment (6-mer frequency, TF over GST control) | binding signal [18]: 1.97 fold enrichment (6-mer frequency, TF over GST control) | binding signal [19]: 1.47 fold enrichment (6-mer frequency, TF over GST control)
